This is an account of results in PubChem BioAssay (EPA / NIEHS).

In general, AC50 refers to the midpoint of the concentration-response curve, whichever way the signal moves.

Experiment [1] can be described thus: ATG_NFI_CIS: Attagene CIS-FACTORIAL HepG2 Assay for human Nuclear Factor I (NFI) (AID 2282989). The conditions noted are these: HepG2 cis-regulatory reporter, NFI response element transcription; actives raise or lower the signal. Put shortly: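 Read-out: reporter mRNA via RT-PCR plus capillary electrophoresis with fluorescence detection. Transiently transfected HepG2 (endogenous TF activity on cis promoters), 24 h compound exposure; gain or loss of signal fitted against DMSO.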

Experiment [2] concerns the target Myc proto-oncogene protein (Homo sapiens) (UniProt P01106). Kind of experiment: ATG_Myc_CIS: Attagene CIS-FACTORIAL HepG2 Assay for human Myelocytomatosis (Myc) Proto-Oncogene Transcription Factor (AID 2282990). Conditions: HepG2, Attagene cis-reporter transcription factor activity; actives raise or lower the signal. Put shortly: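 Multiplexed cis-reporter transcription in HepG2 cells after 24 h chemical treatment. Reporter mRNA measured by RT-PCR and capillary electrophoresis fluorescence; activity fitted bidirectionally against DMSO control.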

A short description of experiment [3]: ATG_NF_kB_CIS: Attagene CIS-FACTORIAL HepG2 Assay for human Nuclear Factor Kappa B (NF-kB) (AID 2282991). The conditions noted are these: HepG2 Attagene cis-factorial NF-kB reporter mRNA; actives raise or lower the signal. Put shortly:
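Multiplexed cis-reporter assay in transiently transfected HepG2. 24 h treatment; RNA isolated, RT-PCR, labelled fragments resolved by CE. DMSO baseline.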

The nature of experiment [4]: ATG_NRF2_ARE_CIS: Attagene CIS-FACTORIAL HepG2 Assay for human Nuclear Factor Erythroid 2 Related Factor 2 (NFR2) response to Antioxidant Response Elements (ARE) (AID 2282992). The conditions noted are these: HepG2 Attagene ARE/NRF2 reporter, transcription factor activity; actives raise or lower the signal. Put shortly: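 Endogenous transcription factor activity in human liver HepG2 cells is tracked via a cis-element-driven reporter within a multiplexed set. mRNA induction is read by RT-PCR and capillary electrophoresis after 24 h, with DMSO as baseline.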

A short description of experiment [5]: ATG_Oct_MLP_CIS: Attagene CIS-FACTORIAL HepG2 Assay for human Octamer-Binding Transcription Factor (Oct) (AID 2282993). The conditions noted are these: HepG2 Attagene cis-factorial Oct reporter, mRNA; actives raise or lower the signal. Put shortly: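 Read-out: reporter mRNA via RT-PCR plus capillary electrophoresis of 6-FAM-labelled fragments. Transiently transfected HepG2, 24 h exposure, endogenous TF activity on cis elements. Gain or loss of signal fitted relative to DMSO.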

The target in experiment [6] is Cellular tumor antigen p53 (Homo sapiens) (UniProt P04637). Kind of experiment: ATG_p53_CIS: Attagene CIS-FACTORIAL HepG2 Assay for human p53 Transcription Factor (AID 2282994). The conditions noted are these: HepG2 p53 cis-element reporter, Attagene mRNA; actives raise or lower the signal. A digest of the protocol:
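Steps: transfect HepG2 with multiplexed cis reporter constructs; dose chemicals 24 h; extract RNA, reverse-transcribe, PCR-amplify reporter sequences; FAM-label, HpaI-digest, resolve fragments by CE. Activity fitted both directions relative to DMSO.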

A short description of experiment [7]: BSK_3C_uPAR: BioMAP Diversity Plus: 3C Assay for Urokinase-type plasminogen activator receptor (uPAR) Biomarker Activity (AID 2282998). The conditions noted are these: BioMAP 3C HUVEC, uPAR biomarker ELISA; actives raise or lower the signal. Put shortly:
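HUVEC primary cells; 24 h post-dose; uPAR by ELISA; gain or loss of signal fitted bidirectionally vs DMSO baseline.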

Experiment [8] can be described thus: BSK_3C_VCAM1: BioMAP Diversity Plus: 3C Assay for Vascular cell adhesion molecule 1 (VCAM1) Biomarker Activity (AID 2282999). Conditions: BioMAP 3C HUVEC, VCAM1 ELISA, cytokine-stimulated; actives raise or lower the signal. A digest of the protocol: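 Vascular primary endothelium (human umbilical vein) was exposed to chemicals and assayed 24 h later. VCAM-1 levels came from ELISA, with DMSO serving as baseline for bidirectional fitting.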
On the technique in general: An ELISA detects its analyte on a solid surface through an enzyme-linked reagent.

Experiment [9] in a line: BSK_4H_Eotaxin3: BioMAP Diversity Plus: 4H Assay for Eotaxin 3 Biomarker Activity (AID 2283000).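 Also: CCL26 protein level quantified by ELISA in parallel with SRB cytotoxicity check.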 Conditions: primary human endothelial cells (HUVEC); actives raise or lower the signal. Put shortly:
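Human umbilical vein endothelial cells (BSK_4H system) dosed with test chemical; Eotaxin-3 (CCL26) measured by ELISA 24 h after dosing. Bidirectional curve fitting relative to DMSO negative control as baseline.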

For experiment [10], the target named is human Peroxisome Proliferator-activated Receptor delta (PPARd), PPARD (gene 5467) (UniProt Q03181). Kind of experiment: ATG_PPARd_TRANS: Attagene TRANS-FACTORIAL HepG2 Assay for human Peroxisome Proliferator-activated Receptor delta (PPARd) (AID 2283002; active = hit-call score of the fitted dose curve at least 0.9, where 1 is the maximum). Put shortly:
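Multiplexed trans-activation format: HepG2 liver cells expressing exogenous NR-Gal4 chimeras and GAL4-UAS reporters were exposed for 24 h. Reporter mRNA was detected by RT-PCR with capillary electrophoresis fluorescence; activity fitted as gain of signal relative to DMSO.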

Read-out in experiment [11]: Intercellular Adhesion Molecule 1 (ICAM1), ICAM1 (gene 3383)
The experiment in a line: BSK_3C_ICAM1: BioMAP Diversity Plus: 3C Assay for Intercellular Adhesion Molecule 1 (ICAM1) Biomarker Activity (AID 2283003). Conditions: primary human endothelial cells (HUVEC); actives raise or lower the signal. A digest of the protocol: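 ELISA read-out of ICAM-1; HUVEC (primary human), 3C system, 24 h post-dosing; bidirectional fit vs DMSO baseline.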

Experiment [12] has as its target Retinoic acid receptor alpha (Homo sapiens) (UniProt P10276). Kind of experiment: ATG_RARa_TRANS: Attagene TRANS-FACTORIAL HepG2 Assay for human Retinoic Acid Receptor alpha (RARa) (AID 2283005; active = hit-call score of the fitted dose curve at least 0.9, where 1 is the maximum). Put shortly: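 HepG2 cells transiently transfected with multiple reporter units expressing chimeric RARα-GAL4 fusion, with GAL4-UAS-driven reporters. After 24 h compound exposure, reporter mRNA induction quantified by RT-PCR and capillary electrophoresis with fluorescent labeling; gain-of-signal fitted relative to DMSO control.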

Experiment [13] can be described thus: BSK_3C_Proliferation: Cell Proliferation Assessment in the BioMAP Diversity Plus: 3C Assay (AID 2283006). The conditions noted are these: primary human endothelial cells (HUVEC). A digest of the protocol:
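HUVEC, sub-confluent; 48 h chemical exposure; 10% TCA fix, 0.1% SRB stain, A560 total protein. Gain or loss of signal fitted both directions vs DMSO control.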

For experiment [14], the target named is Nuclear receptor subfamily 1 group I member 2 (Homo sapiens) (UniProt O75469). The experiment in a line: ATG_PXR_TRANS: Attagene TRANS-FACTORIAL HepG2 Assay for human Pregnane X Receptor (PXR) (AID 2283008; active = hit-call score of the fitted dose curve at least 0.9, where 1 is the maximum). Put shortly: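 HepG2 transfected (FuGene 6) with GAL4-UAS reporter units + PXR-Gal4 chimera; dosed 24 h. Total RNA → oligo(dT) RT → PCR → 6-FAM primer extension → HpaI cut → CE. Gain-of-signal vs DMSO.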
Chain of Nuclear receptor subfamily 1 group I member 2 (Homo sapiens) (O75469 whole entry, looked up, the tested form may be a part): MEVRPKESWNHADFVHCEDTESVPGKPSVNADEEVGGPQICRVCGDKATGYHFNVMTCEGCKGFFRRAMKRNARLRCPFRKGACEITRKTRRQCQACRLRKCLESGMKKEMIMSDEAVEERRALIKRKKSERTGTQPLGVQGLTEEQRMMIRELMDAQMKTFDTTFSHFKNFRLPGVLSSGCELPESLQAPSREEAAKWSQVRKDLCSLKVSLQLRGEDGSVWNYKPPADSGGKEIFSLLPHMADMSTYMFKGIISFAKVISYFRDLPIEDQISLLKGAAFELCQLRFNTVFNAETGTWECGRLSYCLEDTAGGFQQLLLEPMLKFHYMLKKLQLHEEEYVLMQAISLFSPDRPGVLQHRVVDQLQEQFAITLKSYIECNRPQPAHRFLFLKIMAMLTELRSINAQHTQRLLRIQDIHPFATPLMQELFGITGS

Experiment [15] has as its target human RAR-related Orphan Receptor beta (RORb), RORB (gene 6096) (UniProt Q92753). The experiment in a line: ATG_RORb_TRANS: Attagene TRANS-FACTORIAL HepG2 Assay for human RAR-related Orphan Receptor beta (RORb) (AID 2283010; active = hit-call score of the fitted dose curve at least 0.9, where 1 is the maximum). A digest of the protocol:
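HepG2, transient MRTU transfection (GAL4-UAS reporters, exogenous NR-Gal4 chimeras); 24 h compound exposure; total RNA → RT-PCR → 6-FAM primer extension → HpaI digest → CE fluorescence. Positive direction vs DMSO baseline.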

A short description of experiment [16]: BSK_3C_TissueFactor: BioMAP Diversity Plus: 3C Assay for Tissue Factor Biomarker Activity (AID 2282997). The conditions noted are these: BioMAP 3C HUVEC, tissue factor biomarker readout; actives raise or lower the signal. A digest of the protocol:
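Tissue factor on primary human umbilical vein endothelium was read by ELISA 24 h after dosing, gain or loss relative to DMSO. Cytotoxicity ran alongside via SRB (0.1%, TCA-fixed, 560 nm).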

For experiment [17], the target named is human Peroxisome Proliferator-activated Receptor alpha (PPARa), PPARA (gene 5465) (UniProt Q07869). Kind of experiment: ATG_PPARa_TRANS: Attagene TRANS-FACTORIAL HepG2 Assay for human Peroxisome Proliferator-activated Receptor alpha (PPARa) (AID 2283001; active = hit-call score of the fitted dose curve at least 0.9, where 1 is the maximum). Put shortly:
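Exposure: 24 h, transiently transfected HepG2 cells. Endpoint: GAL4-UAS reporter mRNA, RT-PCR with capillary electrophoresis fluorescence. Baseline: DMSO; increases fitted.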

Experiment [18] addresses Peroxisome proliferator-activated receptor gamma (Homo sapiens) (UniProt P37231). Kind of experiment: ATG_PPARg_TRANS: Attagene TRANS-FACTORIAL HepG2 Assay for human Peroxisome Proliferator-activated Receptor-gamma (PPARg) (AID 2283007; active = hit-call score of the fitted dose curve at least 0.9, where 1 is the maximum). Put shortly: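 Human hepatoma HepG2, transient MRTU transfection, 24 h treatment. mRNA reporter signal by RT-PCR plus capillary electrophoresis, fluorescence detection; fitted for increase over DMSO negative control.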

The target in experiment [19] is human Retinoic Acid Receptor beta (RARb), RARB (gene 5915) (UniProt P10826). The experiment in a line: ATG_RARb_TRANS: Attagene TRANS-FACTORIAL HepG2 Assay for human Retinoic Acid Receptor beta (AID 2283004; active = hit-call score of the fitted dose curve at least 0.9, where 1 is the maximum). A digest of the protocol: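 Induction of reporter mRNA from a chimeric RARb-Gal4 construct was measured by RT-PCR, FAM labelling, HpaI digestion and capillary electrophoresis. Measurements followed 24 h compound treatment of transiently transfected human HepG2 liver cells, with DMSO as baseline.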
Chain of human Retinoic Acid Receptor beta (RARb), RARB (gene 5915) (P10826 whole entry, looked up, the tested form may be a part): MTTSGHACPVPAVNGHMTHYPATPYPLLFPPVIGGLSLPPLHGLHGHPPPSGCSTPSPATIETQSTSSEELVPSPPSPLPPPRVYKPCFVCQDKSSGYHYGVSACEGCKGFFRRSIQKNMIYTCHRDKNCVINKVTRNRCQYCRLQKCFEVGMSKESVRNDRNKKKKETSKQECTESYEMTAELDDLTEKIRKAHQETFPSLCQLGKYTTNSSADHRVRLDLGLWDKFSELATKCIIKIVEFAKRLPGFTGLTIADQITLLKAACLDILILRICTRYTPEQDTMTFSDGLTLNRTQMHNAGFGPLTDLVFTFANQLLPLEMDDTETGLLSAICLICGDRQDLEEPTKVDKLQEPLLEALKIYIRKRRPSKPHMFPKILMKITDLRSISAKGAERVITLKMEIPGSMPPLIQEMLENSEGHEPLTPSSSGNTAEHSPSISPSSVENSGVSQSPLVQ

In experiment [20] the target is human Retinoic Acid Receptor gamma (RARg), RARG (gene 5916) (UniProt P13631). The experiment in a line: ATG_RARg_TRANS: Attagene TRANS-FACTORIAL HepG2 Assay for human Retinoic Acid Receptor gamma (RARg) (AID 2283009; active = hit-call score of the fitted dose curve at least 0.9, where 1 is the maximum). Put shortly: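 Readout: reporter transcript levels via RT-PCR, 6-FAM primer-extension labelling, HpaI digestion and capillary electrophoresis. Cells: HepG2 carrying transfected RARg-GAL4 chimera plus UAS reporter set. Dosing 24 h; DMSO negative control.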
Chain of human Retinoic Acid Receptor gamma (RARg), RARG (gene 5916) (P13631 whole entry, looked up, the tested form may be a part): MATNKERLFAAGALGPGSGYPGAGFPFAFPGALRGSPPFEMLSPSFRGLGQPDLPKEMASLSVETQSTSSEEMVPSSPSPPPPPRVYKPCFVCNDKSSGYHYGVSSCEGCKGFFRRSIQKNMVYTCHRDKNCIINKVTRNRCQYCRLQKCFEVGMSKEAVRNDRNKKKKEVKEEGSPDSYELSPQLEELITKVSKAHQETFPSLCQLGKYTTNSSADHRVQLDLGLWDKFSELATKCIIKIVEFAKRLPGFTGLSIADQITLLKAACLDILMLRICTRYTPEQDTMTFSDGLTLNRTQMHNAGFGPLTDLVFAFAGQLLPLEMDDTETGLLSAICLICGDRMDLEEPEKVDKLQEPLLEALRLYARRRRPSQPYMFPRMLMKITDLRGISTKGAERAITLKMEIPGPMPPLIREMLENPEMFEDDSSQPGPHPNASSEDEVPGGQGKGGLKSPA

Results filed as inconclusive are left out. The source made the active and inactive calls. The calls were made as follows, unless noted: active = hit-call score of the fitted dose curve at least 0.9, where 1 is the maximum; inactive = score below 0.9.

Chain of human RAR-related Orphan Receptor beta (RORb), RORB (gene 6096) (Q92753 whole entry, looked up, the tested form may be a part): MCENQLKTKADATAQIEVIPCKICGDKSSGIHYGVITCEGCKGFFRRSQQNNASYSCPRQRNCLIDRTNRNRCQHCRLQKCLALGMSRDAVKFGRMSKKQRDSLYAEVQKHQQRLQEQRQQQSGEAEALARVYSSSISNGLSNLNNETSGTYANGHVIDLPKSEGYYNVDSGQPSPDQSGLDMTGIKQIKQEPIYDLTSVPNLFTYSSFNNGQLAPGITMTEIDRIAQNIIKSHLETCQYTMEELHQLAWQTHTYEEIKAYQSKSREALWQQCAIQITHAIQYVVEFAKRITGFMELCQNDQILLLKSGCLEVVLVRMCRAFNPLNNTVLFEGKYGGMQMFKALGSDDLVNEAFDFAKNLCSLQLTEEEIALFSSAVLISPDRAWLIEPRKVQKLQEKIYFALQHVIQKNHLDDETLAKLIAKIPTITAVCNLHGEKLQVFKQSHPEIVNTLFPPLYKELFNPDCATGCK
Chain of Retinoic acid receptor alpha (Homo sapiens) (P10276 whole entry, looked up, the tested form may be a part): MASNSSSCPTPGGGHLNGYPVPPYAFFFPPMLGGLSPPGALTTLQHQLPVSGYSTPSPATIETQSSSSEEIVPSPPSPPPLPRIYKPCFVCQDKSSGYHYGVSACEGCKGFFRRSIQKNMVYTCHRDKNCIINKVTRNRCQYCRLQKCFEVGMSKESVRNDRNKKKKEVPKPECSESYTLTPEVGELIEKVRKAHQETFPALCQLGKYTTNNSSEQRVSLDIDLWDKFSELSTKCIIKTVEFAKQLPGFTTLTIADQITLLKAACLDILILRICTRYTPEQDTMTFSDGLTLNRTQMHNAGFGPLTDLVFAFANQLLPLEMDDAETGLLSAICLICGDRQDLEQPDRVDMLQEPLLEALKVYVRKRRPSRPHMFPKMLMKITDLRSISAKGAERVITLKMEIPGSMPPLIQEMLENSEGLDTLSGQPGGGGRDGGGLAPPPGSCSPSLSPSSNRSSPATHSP
Chain of human Peroxisome Proliferator-activated Receptor delta (PPARd), PPARD (gene 5467) (Q03181 whole entry, looked up, the tested form may be a part): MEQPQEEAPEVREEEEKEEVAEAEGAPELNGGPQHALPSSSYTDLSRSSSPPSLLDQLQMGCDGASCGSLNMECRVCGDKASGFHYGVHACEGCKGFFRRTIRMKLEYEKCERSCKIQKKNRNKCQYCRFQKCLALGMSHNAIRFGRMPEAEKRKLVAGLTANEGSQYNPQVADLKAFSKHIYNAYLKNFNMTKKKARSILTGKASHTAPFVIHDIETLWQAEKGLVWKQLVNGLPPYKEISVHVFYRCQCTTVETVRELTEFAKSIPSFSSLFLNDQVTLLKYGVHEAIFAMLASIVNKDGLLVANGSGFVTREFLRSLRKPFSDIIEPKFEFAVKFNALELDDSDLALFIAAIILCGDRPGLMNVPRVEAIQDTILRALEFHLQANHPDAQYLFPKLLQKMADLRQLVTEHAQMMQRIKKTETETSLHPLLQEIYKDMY
Chain of Myc proto-oncogene protein (Homo sapiens) (P01106 whole entry, looked up): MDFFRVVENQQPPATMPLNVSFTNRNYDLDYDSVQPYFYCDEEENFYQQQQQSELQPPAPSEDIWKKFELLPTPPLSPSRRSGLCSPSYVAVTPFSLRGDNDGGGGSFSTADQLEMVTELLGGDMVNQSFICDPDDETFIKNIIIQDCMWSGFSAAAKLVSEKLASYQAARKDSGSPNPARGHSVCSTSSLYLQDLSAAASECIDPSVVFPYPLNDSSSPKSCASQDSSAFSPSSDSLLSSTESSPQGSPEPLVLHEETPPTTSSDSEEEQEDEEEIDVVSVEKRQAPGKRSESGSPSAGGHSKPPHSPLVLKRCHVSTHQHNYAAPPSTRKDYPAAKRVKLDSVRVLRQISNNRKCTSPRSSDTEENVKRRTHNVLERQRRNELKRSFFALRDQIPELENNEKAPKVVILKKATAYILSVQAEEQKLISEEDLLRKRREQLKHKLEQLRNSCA
Chain of Cellular tumor antigen p53 (Homo sapiens) (P04637 whole entry, looked up, the tested form may be a part): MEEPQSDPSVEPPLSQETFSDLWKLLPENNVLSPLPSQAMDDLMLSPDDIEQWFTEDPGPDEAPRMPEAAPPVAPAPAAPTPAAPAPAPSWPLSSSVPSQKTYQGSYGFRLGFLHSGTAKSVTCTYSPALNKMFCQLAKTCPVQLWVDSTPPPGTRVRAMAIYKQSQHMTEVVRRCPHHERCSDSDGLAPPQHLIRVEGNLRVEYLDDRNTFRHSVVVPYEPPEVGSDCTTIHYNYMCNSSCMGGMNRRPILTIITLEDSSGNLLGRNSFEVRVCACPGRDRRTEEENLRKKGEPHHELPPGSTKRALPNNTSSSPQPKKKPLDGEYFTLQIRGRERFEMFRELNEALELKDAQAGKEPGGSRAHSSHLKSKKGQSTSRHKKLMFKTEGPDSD
Chain of human Peroxisome Proliferator-activated Receptor alpha (PPARa), PPARA (gene 5465) (Q07869 whole entry, looked up, the tested form may be a part): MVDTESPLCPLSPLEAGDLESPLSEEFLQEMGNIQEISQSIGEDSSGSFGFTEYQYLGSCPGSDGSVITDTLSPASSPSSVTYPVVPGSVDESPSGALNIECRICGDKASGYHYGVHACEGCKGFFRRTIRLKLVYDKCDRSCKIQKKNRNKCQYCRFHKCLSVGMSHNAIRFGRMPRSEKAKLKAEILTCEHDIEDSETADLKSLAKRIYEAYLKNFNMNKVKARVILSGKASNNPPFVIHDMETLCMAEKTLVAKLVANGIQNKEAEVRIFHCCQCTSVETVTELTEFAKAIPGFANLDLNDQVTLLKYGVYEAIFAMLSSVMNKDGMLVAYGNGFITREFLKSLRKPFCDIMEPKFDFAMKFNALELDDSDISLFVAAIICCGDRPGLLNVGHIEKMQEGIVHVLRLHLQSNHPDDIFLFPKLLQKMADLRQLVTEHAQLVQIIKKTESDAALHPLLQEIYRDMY
Chain of Peroxisome proliferator-activated receptor gamma (Homo sapiens) (P37231 whole entry, looked up): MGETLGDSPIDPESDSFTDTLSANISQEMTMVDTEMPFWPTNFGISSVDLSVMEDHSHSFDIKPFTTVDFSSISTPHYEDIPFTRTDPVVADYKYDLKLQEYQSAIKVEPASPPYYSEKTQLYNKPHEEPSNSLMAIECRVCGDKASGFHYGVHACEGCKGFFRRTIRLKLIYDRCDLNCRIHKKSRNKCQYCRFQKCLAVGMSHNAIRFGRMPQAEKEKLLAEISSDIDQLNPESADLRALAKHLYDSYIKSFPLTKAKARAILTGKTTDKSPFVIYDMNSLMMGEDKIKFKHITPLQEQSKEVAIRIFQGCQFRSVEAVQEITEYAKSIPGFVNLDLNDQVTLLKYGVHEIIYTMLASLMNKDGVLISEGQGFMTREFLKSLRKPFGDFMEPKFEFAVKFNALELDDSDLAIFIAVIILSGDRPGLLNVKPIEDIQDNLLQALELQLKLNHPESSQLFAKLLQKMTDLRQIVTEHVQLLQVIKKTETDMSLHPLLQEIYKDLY

In the case of `CC1(C)NC(=O)NC1=O`, the molecule was called inactive in experiment [1], in experiment [2], in [3], in [4], in experiment [5] and in [6]. Besides, the outcome in experiment [7], in experiment [8], in experiment [9], in experiment [10], in experiment [11] and in [12] was inactive. For the same molecule, the outcome in experiment [13], in [14] and in [15] was inactive.
`FC(F)(F)C(F)(F)C(F)(F)C(F)(F)C(F)(F)C(F)(F)CCI`: the call in experiment [1], in [2], in experiment [4], in experiment [5], in experiment [6] and in experiment [16] was inactive. The outcome in [7], in experiment [8], in experiment [9], in experiment [17], in experiment [10] and in experiment [11] was inactive. Also, the result in experiment [12], in experiment [13], in experiment [14] and in experiment [15] was inactive.
Take `Nc1ccc(S(=O)(=O)c2ccc(N)cc2)cc1`: the molecule was classed as inactive in experiment [1], in experiment [2], in experiment [3], in experiment [4], in experiment [5] and in experiment [6]. Besides, the result in [7], in [8], in experiment [9], in experiment [10], in experiment [11] and in experiment [13] was inactive. The call in experiment [18] and in [14] was inactive.
As to `CCOC(=O)CCC(=O)OCC`, the molecule was classed as inactive in experiment [1], in experiment [2], in experiment [4], in experiment [5], in experiment [6] and in experiment [7]. Besides, the result in experiment [8], in experiment [9], in [11], in experiment [19], in experiment [13] and in experiment [15] was inactive.
Turning to `CCCCCCCCCCCCCCCC`, the result in [1], in experiment [2], in experiment [4], in experiment [5], in experiment [6] and in experiment [7] was inactive. Also, the result in experiment [8], in experiment [9], in experiment [17], in [11], in experiment [19] and in experiment [12] was inactive. Also, in experiment [13], the result was inactive.
Take `COCCOC[C@H](CC1(C(=O)NC2CCC(C(=O)O)CC2)CCCC1)C(=O)Oc1ccc2c(c1)CCC2` (stereo partly specified): the outcome in [1], in experiment [2], in experiment [4], in experiment [5], in experiment [6] and in [16] was inactive. For the same molecule, the result in experiment [7], in [8], in experiment [9], in [17], in experiment [10] and in [11] was inactive. In addition, the molecule was classed as inactive in [19], in experiment [13] and in experiment [18]. Moreover, the AC50 in experiment [14] is 20.6 µM (active).
Regarding `NCCO`, the molecule was called inactive in experiment [1], in experiment [2], in experiment [4], in [5], in [6] and in [16]. For the same molecule, the result in experiment [7], in [8], in [9], in experiment [11], in experiment [19] and in [12] was inactive. Also, the result in [13], in experiment [20] and in experiment [15] was inactive.
